Measured values reported in the supplement of paper PMC10849652.
Targets with a hit are over-represented here; the source holds about 7,900 in all. About 0.6% of all pairs of compound and target were hits. A number with no mark means an inactive call.

Columns and labels:
Experiment in all cases: log2 fold change, soluble protein after heating vs DMSO (PISA); higher = thermal stabilisation; K562 cells, 10 uM, 30 min; active = over 0.2 and 3.5 SD of the protein, either way, in both replicates (recomputed)
erlotinib = compound: C#Cc1cccc(Nc2ncnc3cc(OCCOC)c(OCCOC)cc23)c1 [erlotinib]
Procedure, shortened: (§1)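 K562 cells at 2×10^6 cells/mL were treated for 30 min with 10 μM compound, and aliquots were heated for 3 min over 48°C-58°C before pooling. Extraction used PBS with 0.5% NP-40 at 4°C, and soluble protein was the supernatant after 21,000xg for 90 min, measured by TMTpro 16plex LC-MS/MS with channel sums equalised. Thermal stability values, relative to control samples and from duplicates, are log2 fold changes.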

[1] = compound: C/C(=N\NC(=O)C1=CC(=CC=C1)S(=O)(=O)N2CCOCC2)/C3=C(C=CC(=C3)Cl)O
Procedure, shortened: as §1

[2] = compound: C1=CC(=C(C=C1Cl)C2=NC3=NC=CN=C3C(=N2)NC4=CC=NC=C4)F
Procedure, shortened: as §1

[3] = compound: C1=CC(=CC=C1C2=NC3=C(N2)C=C(C=C3)C(=O)N)OC4=CC=C(C=C4)Cl
Procedure, shortened: as §1

[4] = compound: C1=CC2=C(C=CC(=C2)/C=C\3/C(=O)NC(=NCC4=CC=CS4)S3)N=C1
Procedure, shortened: as §1

[5] = compound: C1=CC2=NC=CN=C2C=C1/C=C/3\C(=O)NC(=O)S3
Procedure, shortened: as §1

[6] = compound: C1=CC=C(C=C1)C2=NC(=C(N2)C3=CC=NC=C3)C4=CC(=C(C=C4)Cl)O
Procedure, shortened: as §1

[7] = compound: C1=CC=C2C(=C1)C3=NNC4=CC=CC(=C43)C2=O
Procedure, shortened: as §1

[8] = compound: C1CCN(C1)C(=O)NC2=CC=CC(=C2)NC3=NC=C(C(=N3)NCCC4=CN=CN4)Br
Procedure, shortened: as §1

[9] = compound: C1CN(CCC1(CC2=CC=C(C=C2)Cl)N)C3=NC=NC4=C3C=CN4
Procedure, shortened: as §1

IRAK-1-4 Inhibitor I = compound: C1COCCN1CCN2C3=CC=CC=C3N=C2NC(=O)C4=CC(=CC=C4)[N+](=O)[O-] [IRAK-1-4 Inhibitor I]
Procedure, shortened: as §1

ibrutinib = compound: C=CC(=O)N1CCC[C@@H](n2nc(-c3ccc(Oc4ccccc4)cc3)c3c(N)ncnc32)C1 [ibrutinib]
Procedure, shortened: as §1

[10] = compound: CC(=O)c1cnc2ccc(-c3cc(Cl)c(O)c(Cl)c3)nc2c1N[C@H]1CC[C@H](CN(C)C)CC1
Procedure, shortened: as §1

ralimetinib = compound: CC(C)(C)Cn1c(N)nc2ccc(-c3[nH]c(C(C)(C)C)nc3-c3ccc(F)cc3)nc21 [ralimetinib]
Procedure, shortened: as §1

[11] = compound: CC(C)(O)CC(=O)NCCn1ccc2ncnc(Nc3ccc(Oc4cccc(C(F)(F)F)c4)c(Cl)c3)c21
Procedure, shortened: as §1

[12] = compound: CC(C)C1=C2N=C(C=C(N2N=C1)NCC3=CC=CC=C3)NCCCCCCN
Procedure, shortened: as §1

[13] = compound: CC(C)C[C@@H](C=O)NC(=O)[C@H](CC(C)C)NC(=O)[C@H](CC(C)C)NC(=O)OCc1ccccc1
Procedure, shortened: as §1

pinometostat = compound: CC(C)N(C[C@H]1O[C@@H](n2cnc3c(N)ncnc32)[C@H](O)[C@@H]1O)[C@H]1C[C@@H](CCc2nc3cc(C(C)(C)C)ccc3[nH]2)C1 [pinometostat]
Procedure, shortened: as §1

[14] = compound: CC1=C(C(CC(=O)N1)C2=CC=C(C=C2)C(F)(F)F)C(=O)NC3=C(C=C4C(=C3)C=NN4)F
Procedure, shortened: as §1

[15] = compound: CC1=C(C2=C(C=C1)C(=O)C3=CC=CC=C3N2CCCN)C
Procedure, shortened: as §1

Sequence of UniProt Q9BU23 (Q9BU23 whole entry, looked up): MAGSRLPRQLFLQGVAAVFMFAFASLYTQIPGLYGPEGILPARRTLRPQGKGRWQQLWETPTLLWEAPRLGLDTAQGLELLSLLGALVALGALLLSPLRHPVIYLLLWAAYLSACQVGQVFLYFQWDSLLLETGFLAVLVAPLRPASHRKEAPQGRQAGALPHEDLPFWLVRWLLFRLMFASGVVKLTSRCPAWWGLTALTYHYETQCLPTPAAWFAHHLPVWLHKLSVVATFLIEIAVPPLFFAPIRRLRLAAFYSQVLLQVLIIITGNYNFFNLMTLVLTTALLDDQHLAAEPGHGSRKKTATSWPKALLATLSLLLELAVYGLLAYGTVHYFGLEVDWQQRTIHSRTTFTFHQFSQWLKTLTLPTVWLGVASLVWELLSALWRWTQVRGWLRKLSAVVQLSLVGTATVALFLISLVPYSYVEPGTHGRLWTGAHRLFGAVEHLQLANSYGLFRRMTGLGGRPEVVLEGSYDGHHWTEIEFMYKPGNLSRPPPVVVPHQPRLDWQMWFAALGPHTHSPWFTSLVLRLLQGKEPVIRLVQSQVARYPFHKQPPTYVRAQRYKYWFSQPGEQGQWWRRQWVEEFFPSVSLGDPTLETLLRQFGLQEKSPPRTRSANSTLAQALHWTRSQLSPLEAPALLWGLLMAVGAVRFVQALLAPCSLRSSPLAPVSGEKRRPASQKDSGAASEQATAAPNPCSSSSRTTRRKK
Sequence of UniProt P49137 (P49137 whole entry, looked up): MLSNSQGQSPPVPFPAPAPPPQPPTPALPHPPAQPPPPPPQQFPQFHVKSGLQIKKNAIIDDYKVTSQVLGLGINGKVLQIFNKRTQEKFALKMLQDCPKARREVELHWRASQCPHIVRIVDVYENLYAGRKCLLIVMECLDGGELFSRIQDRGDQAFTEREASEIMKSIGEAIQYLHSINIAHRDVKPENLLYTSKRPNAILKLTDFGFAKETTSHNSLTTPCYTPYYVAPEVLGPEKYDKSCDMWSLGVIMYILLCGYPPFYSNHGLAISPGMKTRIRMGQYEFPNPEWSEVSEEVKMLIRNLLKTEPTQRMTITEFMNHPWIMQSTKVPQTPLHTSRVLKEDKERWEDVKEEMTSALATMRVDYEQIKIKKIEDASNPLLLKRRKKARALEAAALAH
Sequence of UniProt Q13418 (Q13418 whole entry, looked up): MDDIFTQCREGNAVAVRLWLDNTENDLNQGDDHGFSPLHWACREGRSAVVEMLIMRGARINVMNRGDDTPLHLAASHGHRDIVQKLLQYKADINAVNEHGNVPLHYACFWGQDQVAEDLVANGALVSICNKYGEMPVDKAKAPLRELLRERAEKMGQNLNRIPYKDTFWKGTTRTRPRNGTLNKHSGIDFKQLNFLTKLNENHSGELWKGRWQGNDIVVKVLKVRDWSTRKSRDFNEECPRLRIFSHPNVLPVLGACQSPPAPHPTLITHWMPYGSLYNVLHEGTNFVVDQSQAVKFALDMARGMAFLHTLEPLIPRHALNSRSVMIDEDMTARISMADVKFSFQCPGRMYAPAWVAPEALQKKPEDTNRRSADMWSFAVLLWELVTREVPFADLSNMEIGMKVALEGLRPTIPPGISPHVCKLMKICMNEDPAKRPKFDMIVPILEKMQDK
Sequence of UniProt P49006 (P49006 whole entry, looked up): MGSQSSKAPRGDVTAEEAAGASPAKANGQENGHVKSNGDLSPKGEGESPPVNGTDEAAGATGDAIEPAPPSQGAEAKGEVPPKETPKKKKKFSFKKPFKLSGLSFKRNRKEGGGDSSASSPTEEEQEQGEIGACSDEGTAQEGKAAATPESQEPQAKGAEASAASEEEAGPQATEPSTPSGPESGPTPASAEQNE
Sequence of UniProt P52732 (P52732 whole entry, looked up): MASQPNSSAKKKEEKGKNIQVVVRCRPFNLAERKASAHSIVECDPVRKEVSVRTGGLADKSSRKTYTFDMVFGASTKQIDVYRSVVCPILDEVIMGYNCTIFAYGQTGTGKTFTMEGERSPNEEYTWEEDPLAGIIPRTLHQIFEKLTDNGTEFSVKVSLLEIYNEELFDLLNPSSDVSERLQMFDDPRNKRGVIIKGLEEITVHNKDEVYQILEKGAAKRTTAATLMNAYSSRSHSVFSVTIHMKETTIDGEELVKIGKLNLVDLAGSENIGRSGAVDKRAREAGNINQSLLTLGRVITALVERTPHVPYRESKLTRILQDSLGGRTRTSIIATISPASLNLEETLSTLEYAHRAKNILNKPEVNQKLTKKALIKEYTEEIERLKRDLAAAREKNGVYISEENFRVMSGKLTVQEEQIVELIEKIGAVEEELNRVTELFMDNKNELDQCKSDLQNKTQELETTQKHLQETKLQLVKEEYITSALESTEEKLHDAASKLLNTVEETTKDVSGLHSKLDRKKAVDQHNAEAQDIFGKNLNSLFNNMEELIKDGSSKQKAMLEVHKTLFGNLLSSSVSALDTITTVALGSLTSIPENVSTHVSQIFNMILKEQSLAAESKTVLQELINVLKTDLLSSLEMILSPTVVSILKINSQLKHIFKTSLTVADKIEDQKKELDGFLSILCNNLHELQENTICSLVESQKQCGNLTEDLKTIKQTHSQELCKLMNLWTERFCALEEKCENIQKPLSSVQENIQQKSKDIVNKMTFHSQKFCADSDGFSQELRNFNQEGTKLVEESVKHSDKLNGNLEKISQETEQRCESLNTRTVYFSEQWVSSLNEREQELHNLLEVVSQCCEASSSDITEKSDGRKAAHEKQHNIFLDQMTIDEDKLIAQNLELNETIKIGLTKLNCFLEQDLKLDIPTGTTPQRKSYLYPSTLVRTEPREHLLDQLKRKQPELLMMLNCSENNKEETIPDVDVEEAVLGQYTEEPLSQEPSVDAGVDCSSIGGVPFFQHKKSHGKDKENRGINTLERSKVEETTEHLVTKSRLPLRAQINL
Sequence of UniProt Q9UGP4 (Q9UGP4 whole entry, looked up): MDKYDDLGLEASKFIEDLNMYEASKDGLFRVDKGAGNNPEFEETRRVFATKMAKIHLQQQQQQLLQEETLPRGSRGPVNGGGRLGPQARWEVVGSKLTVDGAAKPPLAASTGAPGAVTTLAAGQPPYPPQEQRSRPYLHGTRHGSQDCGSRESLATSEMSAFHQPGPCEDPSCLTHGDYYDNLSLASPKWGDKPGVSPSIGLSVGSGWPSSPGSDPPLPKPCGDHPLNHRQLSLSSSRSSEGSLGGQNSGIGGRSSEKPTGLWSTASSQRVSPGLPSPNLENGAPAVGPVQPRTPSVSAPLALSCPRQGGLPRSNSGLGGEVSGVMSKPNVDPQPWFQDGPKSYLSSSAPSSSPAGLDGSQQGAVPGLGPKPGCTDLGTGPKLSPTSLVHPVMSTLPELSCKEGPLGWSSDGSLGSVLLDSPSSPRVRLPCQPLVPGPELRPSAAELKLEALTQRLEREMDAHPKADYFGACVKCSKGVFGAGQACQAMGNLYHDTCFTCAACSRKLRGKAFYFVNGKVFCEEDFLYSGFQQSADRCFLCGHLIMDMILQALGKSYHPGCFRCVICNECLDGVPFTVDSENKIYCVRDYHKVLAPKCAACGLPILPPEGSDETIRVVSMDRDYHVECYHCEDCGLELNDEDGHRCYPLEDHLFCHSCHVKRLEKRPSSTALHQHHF
Sequence of UniProt O95819 (O95819 whole entry, looked up): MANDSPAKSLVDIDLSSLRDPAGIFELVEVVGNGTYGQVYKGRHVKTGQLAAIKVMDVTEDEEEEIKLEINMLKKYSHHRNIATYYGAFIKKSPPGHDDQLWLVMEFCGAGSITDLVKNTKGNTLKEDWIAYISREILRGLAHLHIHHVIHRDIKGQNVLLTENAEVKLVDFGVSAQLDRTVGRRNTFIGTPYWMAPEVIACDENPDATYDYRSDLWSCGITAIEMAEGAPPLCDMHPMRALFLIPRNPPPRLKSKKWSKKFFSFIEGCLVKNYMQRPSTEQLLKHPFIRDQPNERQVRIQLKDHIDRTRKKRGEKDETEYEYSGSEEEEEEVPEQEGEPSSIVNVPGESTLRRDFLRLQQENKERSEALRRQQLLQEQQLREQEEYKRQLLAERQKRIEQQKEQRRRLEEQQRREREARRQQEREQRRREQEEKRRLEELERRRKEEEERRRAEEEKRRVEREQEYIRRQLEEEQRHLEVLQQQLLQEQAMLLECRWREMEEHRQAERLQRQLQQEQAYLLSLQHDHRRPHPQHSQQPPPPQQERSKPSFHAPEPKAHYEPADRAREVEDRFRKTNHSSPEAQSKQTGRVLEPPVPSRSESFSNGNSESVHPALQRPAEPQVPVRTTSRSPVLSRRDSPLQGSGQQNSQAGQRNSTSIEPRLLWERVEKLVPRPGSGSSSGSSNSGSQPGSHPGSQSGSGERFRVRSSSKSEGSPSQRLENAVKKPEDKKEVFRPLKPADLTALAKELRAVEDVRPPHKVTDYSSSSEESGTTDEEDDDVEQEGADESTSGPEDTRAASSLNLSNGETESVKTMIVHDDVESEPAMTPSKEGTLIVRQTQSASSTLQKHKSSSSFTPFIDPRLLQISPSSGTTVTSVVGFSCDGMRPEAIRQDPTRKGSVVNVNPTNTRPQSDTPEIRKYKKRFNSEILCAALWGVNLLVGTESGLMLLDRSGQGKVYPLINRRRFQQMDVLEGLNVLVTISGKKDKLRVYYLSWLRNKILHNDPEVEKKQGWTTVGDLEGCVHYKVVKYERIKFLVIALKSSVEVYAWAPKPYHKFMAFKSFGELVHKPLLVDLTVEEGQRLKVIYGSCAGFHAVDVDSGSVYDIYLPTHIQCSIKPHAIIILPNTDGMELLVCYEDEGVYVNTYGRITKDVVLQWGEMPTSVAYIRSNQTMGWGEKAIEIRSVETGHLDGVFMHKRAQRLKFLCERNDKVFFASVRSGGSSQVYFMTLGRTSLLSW
Sequence of UniProt P33947 (P33947 whole entry, looked up): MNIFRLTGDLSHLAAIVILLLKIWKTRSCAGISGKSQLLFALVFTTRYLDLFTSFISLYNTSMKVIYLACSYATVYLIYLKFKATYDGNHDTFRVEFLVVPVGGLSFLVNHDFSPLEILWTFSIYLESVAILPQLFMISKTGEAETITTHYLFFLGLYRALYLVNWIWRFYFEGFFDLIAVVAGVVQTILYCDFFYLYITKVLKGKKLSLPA

Target	log2 fold change (erlotinib)	log2 fold change [1]	log2 fold change [2]	log2 fold change [3]	log2 fold change [4]	log2 fold change [5]	log2 fold change [6]	log2 fold change [7]	log2 fold change [8]	log2 fold change [9]	log2 fold change (IRAK-1-4 Inhibitor I)	log2 fold change (ibrutinib)	log2 fold change [10]	log2 fold change (ralimetinib)	log2 fold change [11]	log2 fold change [12]	log2 fold change [13]	log2 fold change (pinometostat)	log2 fold change [14]	log2 fold change [15]
LMBRD2 (UniProt Q68DH5)	0.015	-0.007	0.097	0.011	0.022	0.038	0.016	-0.118	-0.073	0.1	0.14	-0.034	0.034	-0.016	-0.021	-0.244 (active)	-0.093	0.037	-0.007	0.012
LIMD1 (UniProt Q9UGP4)	0.017	0.058	0.062	-0.019	-0.01	0.077	0.013	0.006	-0.045	0.042	0.03	0.033	-0.008	0.035	-0.035	0.044	-0.072	0.016	0.003	-0.032
KIF13A (UniProt Q9H1H9)	0.065	-0.026	-0.031	0.017	0.056	-0.009	-0.027	-0.055	-0.043	0.072	0.045	0.042	0.047	-0.015	0.025	-0.069	0.035	-0.008	-0.01	-0.044
LMF2 (UniProt Q9BU23)	-0.017	0.002	-0.005	0.434 (active)	0.055	-0.012	0.006	0.052	-0.021	0.021	0.006	-0.035	0.001	-0.008	-0.029	-0.152	0.08	0.008	-0.018	0.001
KDELR2 (UniProt P33947)	-0.06	-0.052	0.048	-0.02	0.042	0.024	0.201	0.048	-0.102	0.019	-0.007	0.03	-0.14	0.127	-0.035	-0.047	-0.568 (active)	-0.008	0.024	0.103
MARCKSL1 (UniProt P49006)	-0.001	0.072	-0.047	-0.02	-0.031	-0.039	-0.015	-0.063	-0.005	0.039	0.041	0	-0.039	-0.069	0.106	0.006	-0.034	-0.017	-0.031	0.028
INPP1 (UniProt P49441)	0.014	0.006	0.073	0.059	0.042	-0.01	0.005	0.044	0.01	-0.101	-0.001	0.023	-0.003	-0.108	-0.039	0.016	-0.007	-0.054	-0.072	-0.03
MED16 (UniProt Q9Y2X0)	-0.019	-0.085	0.065	-0.038	0.038	0.051	-0.067	-0.155	0.034	-0.046	0	0.003	-0.358 (active)	0.033	-0.029	-0.008	0.064	0.112	-0.019	0.17
KIF11 (UniProt P52732)	0.042	0.032	-0.106	-0.058	0.038	0.012	-0.168	0.011	-0.017	-0.158	-0.097	-0.049	0.063	0.045	-0.024	-0.229	0.04	0.188	0.006	-0.014
MAP4K4 isoform 3 (UniProt O95819)	-0.057	0.058	-0.047	0.021	0	0.034	-0.069	-0.316 (active)	-0.031	-0.012	0	0.043	-1.13 (active)	-0.039	-0.023	-0.027	0.024	0.046	0.107	0.073
KIAA1324L (UniProt A8MWY0)	0.036	-0.077	0.003	0.05	0.092	-0.068	0.003	-0.042	-0.03	0.064	0.027	-0.056	-0.052	-0.024	-0.038	0.024	0	-0.008	0.034	-0.037
IRAK4 (UniProt Q9NWZ3)	0.041	-0.009	0.068	-0.038	0.059	-0.023	0.011	-0.004	0.069	-0.074	-0.012	0.002	0.196	-0.014	-0.092	-0.252 (active)	-0.026	0.065	0.02	-0.002
LTN1 isoform 3 (UniProt O94822)	0.026	0.114	-0.021	-0.02	0.032	-0.021	-0.027	-0.056	-0.027	-0.031	-0.05	-0.015	-0.02	0.007	-0.136	-0.305 (active)	0.055	0.098	-0.007	0.093
MAPKAPK2 (UniProt P49137)	0.033	0.059	0.186	-0.011	0.064	0.008	0.207	-0.069	0.047	0.002	0.039	-0.009	0.267 (active)	0.213	-0.03	-0.048	-0.022	-0.028	-0.03	-0.009
ILK (UniProt Q13418)	0	-0.119	-0.086	0.016	0.091	0.002	-0.056	-0.056	0.068	0.008	0.029	0.004	-0.029	0.027	-0.081	-0.094	0.128	0.083	-0.005	0.01
